Bioassay records from PubChem.
A selection: hits, their analogues and other compounds. The true share with any hit is near 4.5%.
PfHsp40 rescue: rescue of yeast from PfHsp40 toxicity, primary screen, S. cerevisiae, ATP luminescence; hit rate 0.68% among 340,000; S. cerevisiae expressing PfHsp40, growth rescue; growth rescue, % at 12.5 µM; AID 504582, 2011; in the data active = growth rescue above about 28%, passing the limit was not always enough;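 note: yeast W303a lacking pdr1 and pdr3 grown in galactose medium; growth measured after three days at 30 °C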
FBA Mtb inh: Mtb FBA enzyme inhibitors, primary screen, biochemical, fluorescence, strain H37Rv; AID 588726, 2011; inhibition, % at 1 µM; purified M. tuberculosis FBA, fluorescence read-out; hit rate 2.3% among 360,000; in the data active = inhibition above about 27%
Target sequence (P9WQA3 whole entry, looked up): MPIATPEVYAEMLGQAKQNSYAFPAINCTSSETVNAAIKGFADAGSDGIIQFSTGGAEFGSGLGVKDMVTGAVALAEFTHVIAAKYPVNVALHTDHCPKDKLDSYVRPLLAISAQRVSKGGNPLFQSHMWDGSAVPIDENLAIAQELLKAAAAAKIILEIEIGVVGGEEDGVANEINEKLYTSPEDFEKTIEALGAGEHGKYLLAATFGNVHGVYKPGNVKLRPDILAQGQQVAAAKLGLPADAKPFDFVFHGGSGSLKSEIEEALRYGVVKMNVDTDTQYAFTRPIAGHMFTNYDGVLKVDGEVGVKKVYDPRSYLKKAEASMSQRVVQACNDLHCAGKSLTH
PrPC surface inh: inhibitors of human cell surface prion protein PrPC, primary screen, cell-based, TR-FRET | Major prion protein (Homo sapiens), P04156 | TR-FRET read-out | inhibition, % at 13.8 µM | hit rate 0.43% among 370,000; in the data active = inhibition above about 24%
BJeLR lethal: MLPCN primary cell-based screen for lethality selective to Ras in HRASV12 cells | BJeLR (HRASV12) viability, CellTiter-Glo ATP luminescence, 48 h | inhibition, % (concentration not given with the values) | hit rate 0.17% among 300,000; in the data active = inhibition above about 50%
GDH-TPI inh: GDH-TPI coupling enzyme inhibitors, primary screen, artefact control for M. tuberculosis FBA inhibitor project, biochemical, absorbance, full deck; AID 588335, 2011; GDH-TPI coupled enzyme counterscreen, NADH absorbance; hit rate 1.2% among 360,000; inhibition, % at 4.8 µM; in the data active = inhibition above about 30%
PrP UTR inh: inhibition of PrP 5' UTR reporter expression; cell-based PrP 5' UTR mRNA reporter, plate reader; hit rate 0.35% among 340,000; inhibition, % (concentration not given with the values); in the data active = inhibition above about 52%
Of the large screens only hits and unclear results are named; the others gave an inactive call.

COc1ccccc1NS(=O)(=O)c1cc(NC(=O)Nc2ccccc2)ccc1N1CCCCC1	PfHsp40 rescue 46 (no result: BJeLR lethal)
COc1cccc(/C=N/NC(=O)N/N=C/c2cccc(OC)c2O)c1O	none
O=C(NNC(=O)c1cc(Br)ccc1O)c1csc(N2CCOCC2)n1	PfHsp40 rescue 76 (no result: PrPC surface inh, BJeLR lethal)
O=C(CSc1nnc(-c2ccc(Cl)cc2)n1-c1ccccc1)NN=Cc1c[nH]c2ccccc12	none (no result: PfHsp40 rescue, FBA Mtb inh, BJeLR lethal, GDH-TPI inh, PrP UTR inh)
Cc1nnsc1C(=O)N1CCCC(Nc2ccc(F)c(F)c2)C1 (centres undefined)	none
O=C(Nc1sc(-c2ccccc2)cc1C(=O)O)c1ccccc1	GDH-TPI inh 35
CC(C)(C)c1ccc(/C=N/N2CCN(c3ccccn3)CC2)cc1	none
Cc1ccccc1C(=O)N(C)[C@H]1C[C@H]2c3[nH]c4c(-c5ccc6c(c5)OCO6)cccc4c3CCN2C[C@H]1[C@H](C)O	none (no result: PfHsp40 rescue, FBA Mtb inh, BJeLR lethal, GDH-TPI inh, PrP UTR inh)
Cc1nc(NC(=O)c2ccco2)sc1C(=O)Nc1ccc(Br)cc1	GDH-TPI inh 52 (no result: PrPC surface inh)
COc1cc2c(cc1OC)C(c1ccc(-c3ccc(Cl)cc3Cl)o1)=NCC2	GDH-TPI inh 32
CCOP(=O)(OCC)c1nc(/C=C/c2ccccc2)oc1NCc1ccc(OC)cc1	FBA Mtb inh active
c1coc(-c2nc3nc4ccccc4nc3n2CC2CCCO2)c1 (centres undefined)	FBA Mtb inh active
O=C(O)COc1ccccc1/C=N/NC(=O)c1ccc(F)cc1	GDH-TPI inh 46
CCOC(=O)N1CCN(C(=O)C[C@H]2C[C@@]3(C(=O)OC)C(=C[C@H](COCc4ccccc4)O[C@@H]3C)N(Cc3ccccc3)C2=O)CC1	none (no result: PfHsp40 rescue, FBA Mtb inh, BJeLR lethal, GDH-TPI inh, PrP UTR inh)
COc1cccc2c3cccc(OC)c3c3[nH]cnc3c12	none (no result: BJeLR lethal)
Cc1cc2c(cc1C)CSC(c1ccccc1O)SC2	none
c1ccc2c3c(cc(N4CCOCC4)c2c1)OC1(N2CCOCC2)CCCCC1O3 (centres undefined)	FBA Mtb inh 89.5
O=C(/C=C/c1ccco1)NC(=S)Nc1ccccn1	GDH-TPI inh 40.2
C(=NN1CCCCCC1)c1ccccc1	none (no result: BJeLR lethal)
N#C/C(=C\c1ccc(-c2ccccc2[N+](=O)[O-])o1)C(N)=O	GDH-TPI inh 41.3
O=C(O)c1ccc(-c2ccc(-c3ccccc3)cc2)s1	FBA Mtb inh 118 (no result: PrPC surface inh)
CCCc1cc(=O)oc2cc(OCc3ccc(C(=O)O)cc3)ccc12	FBA Mtb inh 48
O=C(C1COc2ccccc2O1)N1CCN(c2ccccc2Cl)CC1 (centres undefined)	PfHsp40 rescue 35.4
CCOC(=O)c1ccc(NC(=O)CC2C(=O)OCCN2CC)cc1 (centres undefined)	PfHsp40 rescue 218.6
CCOC(=O)/C(C#N)=C1/C=Nc2ccccc2N1	none
Cc1ccc(-c2nc3nc4ccccc4nc3n2Cc2ccco2)cc1	GDH-TPI inh 46
COc1ccccc1CCC(=O)Nc1cccc(S(=O)(=O)N2CCOCC2)c1	none
CC[C@@H]1/C(=C/c2ccccc2)N2C(=O)C[C@@H](c3ccccc3)N=C2N1Cc1ccc(OC)cc1OC	none (no result: PfHsp40 rescue, FBA Mtb inh, BJeLR lethal, GDH-TPI inh, PrP UTR inh)
COC(=O)[C@@]12C[C@@H](CC(=O)NCc3cccs3)C(=O)N(Cc3ccco3)C1=CCC(C)(C)C2	none (no result: PfHsp40 rescue, FBA Mtb inh, BJeLR lethal, GDH-TPI inh, PrP UTR inh)
COC(=O)[C@H]1C[C@@]2(c3ccccc3)c3ccccc3N[C@H]2N1	none (no result: PfHsp40 rescue, FBA Mtb inh, BJeLR lethal, GDH-TPI inh, PrP UTR inh)
Cc1ccc(S(=O)(=O)NCC(=O)OCC(=O)NC2CCCCC2)cc1	none (no result: BJeLR lethal)
CCc1ccc(NC(=O)CSc2nc(C)cs2)cc1	none (no result: PfHsp40 rescue, BJeLR lethal, PrP UTR inh)
COc1ccc(S(=O)(=O)Cc2ccc(C(=O)N3CCN(c4cccc(C)c4C)CC3)o2)cc1	none
Cc1ccc(S(=O)(=O)N2CCCCC2C(=O)NCc2ccco2)cc1 (centres undefined)	none
Cc1ccc(OCC(C)CN2CCC(C(O)(c3ccccc3)c3ccccc3)CC2)cc1 (centres undefined)	none (no result: PfHsp40 rescue, FBA Mtb inh, BJeLR lethal, GDH-TPI inh, PrP UTR inh)
Cc1ccc2ncnc(Nc3ccccc3)c2c1	none
CC(C)=CC(=O)OCC(=O)Nc1cccc([N+](=O)[O-])c1	none
Cc1cc(=O)c2c([nH]1)c(C)cc1[nH]c(C)c(C)c12	none (no result: BJeLR lethal)
CCN1C(=O)C2(C(C(=O)c3ccc(C)o3)=C(O)C(=O)N2CCCN2CCOCC2)c2ccccc21 (centres undefined)	none
Cc1cccc(-c2cccc3c4c([nH]c23)[C@@H]2C[C@H](N(C)C(=O)c3cccc(Cl)c3)[C@H]([C@H](C)O)CN2CC4)c1	none (no result: PfHsp40 rescue, FBA Mtb inh, BJeLR lethal, GDH-TPI inh, PrP UTR inh)
O=C1N=C(N2CCN(c3ccccc3)CC2)S/C1=C/c1ccco1	GDH-TPI inh 34
Cc1cc(=O)oc2cc(OCc3ccc(C(=O)N4CCN(c5ccc([N+](=O)[O-])cc5)CC4)cc3)ccc12	none
O=C1N=C(N2CCCCC2)S/C1=C\c1ccccc1F	GDH-TPI inh 45
CCOC(=O)c1ccc(NC(=O)CC2OCCN(CC)C2=O)cc1 (centres undefined)	PfHsp40 rescue 53.2
Clc1cc2nc3ccccn3c2cc1Cl	PfHsp40 rescue 152, FBA Mtb inh 140
Cc1ccc2c(c1)[nH]c1c(=O)n(Cc3ccco3)cnc12	none
FC(F)(F)c1nnc2c(Sc3ccccc3)nc3ccc(Cl)cc3n12	BJeLR lethal 62
Cc1cc(-c2ccc(/C=N/n3cnnc3)o2)ccc1Cl	GDH-TPI inh 33.0
CN1CCCC1CCNc1ccc2oc3ccccc3c(=O)c2c1 (centres undefined)	none (no result: PfHsp40 rescue, FBA Mtb inh, GDH-TPI inh, PrP UTR inh)
Cc1ccc(/C=C2\SC(N3CCCCC3)=NC2=O)cc1	GDH-TPI inh 32
Cc1cccn2c(=O)c3cc(C(=O)NCC4CCCO4)c(=N)n(Cc4cccnc4)c3nc12 (centres undefined)	FBA Mtb inh active (no result: BJeLR lethal)
COc1ccc(CCn2c(=N)c(C(=O)NCC3CCCO3)cc3c(=O)n4cccc(C)c4nc32)cc1 (centres undefined)	none
CC(=O)N1N=C(c2cccc(NS(C)(=O)=O)c2)CC1c1cccs1 (centres undefined)	GDH-TPI inh 65
CCOc1ccc(CCNC(=O)c2cc3sccc3n2CC)cc1OC	none (no result: PfHsp40 rescue, FBA Mtb inh, BJeLR lethal, GDH-TPI inh, PrP UTR inh)
COc1ccc2cc(C(=O)N/N=C/c3cc(OC)c(OC)c(OC)c3)[nH]c2c1	GDH-TPI inh 49
Cc1cc(C)c2c(n1)nn1c(NCCN3CCOCC3)cc(C)nc21	FBA Mtb inh active
N#Cc1c(Cl)nsc1NC(=O)c1ccccc1	PfHsp40 rescue 216.6
CCN1CCN(Cc2c(O)ccc3c(C)cc(=O)oc23)CC1	FBA Mtb inh active
COc1ccc(C#Cc2c(-c3ccccc3OC)oc3ccccc23)cc1	none (no result: PfHsp40 rescue, FBA Mtb inh, BJeLR lethal, GDH-TPI inh, PrP UTR inh)
COC(=O)c1sc(NC(=O)c2ccco2)nc1C	GDH-TPI inh 41
CCOc1ccc(CCNC(=O)CSc2ncn[nH]2)cc1OCC	none
CC(=O)c1ccc(N2CCN(c3ccc(C(N)=O)cc3[N+](=O)[O-])CC2)cc1	GDH-TPI inh 33
CCN(CC)Cc1c(O)ccc2c(C)c(CC(=O)OC)c(=O)oc12	FBA Mtb inh active
